MCF10A rereplic = inducers of DNA re-replication in MCF 10A breast cells. MCF 10A DNA re-replication, Hoechst nuclear intensity, 48 h. Potency, µM (highest dose often 46.1 µM), for inactives: top-dose activity, positive = re-replication, hits mostly activators. hit rate 2.9% among 350,000. AID 624296; also: % of control where 0% means no effect; nearly all actives have a fitted effect of over 50% in size
KB-V1 cytotox = KB-V1 MDR subline cytotoxicity; KB-V1 MDR cells viability, CellTiter-Glo, 72 h; Potency, µM (doses to about 46.1 µM), hits mostly cytotoxic; hit rate 3.4% among 400,000; also: % is scaled to controls: 0 for no effect and ±100 for the full control effect; nearly all actives have a fitted effect of over 60% in size
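Cytotoxicity toward P-gp-expressing KB-V1 cells was determined as loss of CellTiter-Glo luminescence after 72 h at 37 degrees C. Compounds were tested in quantitative HTS format across a concentration range, with curves fitted to normalized data.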
ALOX12 inh = inhibitors of human 12S-lipoxygenase ALOX12 | Potency, µM (highest dose often 108 µM), for the others: at the top dose activity change, negative = inhibition, most hits filed as inhibitors | AID 1671190 | hit rate 1.1% among 580,000 | P18054 | purified 12hLO, xylenol orange hydroperoxide absorbance; also: % is scaled to controls: 0 for no effect and ±100 for the full control effect
Target sequence (P18054 whole entry, looked up): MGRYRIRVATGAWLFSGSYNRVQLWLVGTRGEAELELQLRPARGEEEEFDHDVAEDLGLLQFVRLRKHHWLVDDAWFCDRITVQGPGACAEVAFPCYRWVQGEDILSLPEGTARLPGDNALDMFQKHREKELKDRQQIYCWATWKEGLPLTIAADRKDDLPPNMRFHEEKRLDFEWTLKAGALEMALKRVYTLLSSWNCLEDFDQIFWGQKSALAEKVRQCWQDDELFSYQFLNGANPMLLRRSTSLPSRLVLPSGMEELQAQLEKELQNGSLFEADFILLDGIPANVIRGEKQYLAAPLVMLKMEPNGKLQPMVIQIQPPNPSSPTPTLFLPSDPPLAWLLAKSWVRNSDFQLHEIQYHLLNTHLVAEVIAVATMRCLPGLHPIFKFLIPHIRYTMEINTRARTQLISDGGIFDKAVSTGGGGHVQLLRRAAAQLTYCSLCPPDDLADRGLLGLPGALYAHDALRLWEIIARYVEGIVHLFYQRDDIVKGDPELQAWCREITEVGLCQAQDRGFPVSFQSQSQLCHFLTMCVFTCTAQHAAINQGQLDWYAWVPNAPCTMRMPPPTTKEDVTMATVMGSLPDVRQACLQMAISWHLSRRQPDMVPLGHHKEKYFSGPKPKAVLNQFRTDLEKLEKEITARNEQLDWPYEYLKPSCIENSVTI
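Hydroperoxide product was detected by ferrous iron/xylenol orange as the 573 to 405 nm absorbance ratio. Arachidonic acid at 40 uM (final) was turned over for 30 min at room temperature by 150 nM human 12hLO, pH 7.0 Hepes buffer, after 15 min compound preincubation.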
PINK1 modulator = changes PINK1 expression | PINK1 immunofluorescence, high-content cytometry, 24 h | Potency, µM (titrated, usually from 76.6 µM), inactives show at the highest dose activation (PINK1 increase), actives largely listed as activators | hit rate 0.2% among 410,000; active = well fitted activation curve with a large enough effect; inconclusive = small, poorly fitted or top-dose-only effect; cell line not stated here; also: % of control where 0% means no effect; nearly all actives have a fitted effect of over 65% in size
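PINK1 protein level read as immunofluorescence by microplate cytometer in a fixed, stained stable cell line after 24 h exposure to five compound concentrations, with CCCP as control.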
SW480 rereplic = induces DNA re-replication in SW480 colon adenocarcinoma cells; SW480 DNA re-replication, Hoechst DNA content imaging, 48 h; Potency, µM (highest dose often 46.1 µM), inactives show top-dose re-replication activation, usual class: activators; hit rate 1.8% among 340,000; AID 624297; also: % of control where 0% means no effect; nearly all actives have a fitted effect of over 55% in size
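Treated cells incubate 48 hr (37 C, 5% CO2), are stained 40 min with Hoechst, and nuclear fluorescence is enumerated; a rise in nuclei with high DNA signal marks re-replication.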
KB-3-1 tox = kills parental KB-3-1 adenocarcinoma cells. KB-3-1 viability, CellTiter-Glo ATP luminescence, 72 h. Potency, µM (highest dose often 46.1 µM), hits mostly cytotoxic. hit rate 1.4% among 400,000; also: % is scaled to controls: 0 for no effect and ±100 for the full control effect; nearly all actives have a fitted effect of over 60% in size
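Parental KB-3-1 viability, qHTS format: 72 h compound exposure, 37 °C; CellTiter-Glo; media-only wells and DMSO plates as controls; concentration-effect fits on corrected data.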
Numbers without * were called inactive; [ ] = remark or other dose. Hits are enriched below; roughly 5.8% of the tested compounds scored in any of these assays. Unless noted, calls follow the shape of the dose curve; as a rule, active = well fitted curve in the direction sought with a large enough effect; inconclusive = small, poorly fitted or top-dose-only effect, or another doubt; inactive = no such curve, though single readings can be large; an effect the other way counts as inactive or inconclusive. Potency is read from the fitted curve at half-maximal effect.

`O=C(Cn1ccc2cc(Cl)ccc21)Nc1ccc2c(c1)OCO2` gave ALOX12 inh -2%.
`COc1ccc(CN2C[C@@H](F)[C@@H](OCc3nc4ccc(C)cc4[nH]3)C2)cc1` gave ALOX12 inh 24%[176 µM].
Screening Cc1cc(OCC(=O)Nc2sc3c(c2C#N)CC(C)(C)NC3(C)C)c(C(C)C)cc1Cl returned MCF10A rereplic 18µM*, KB-V1 cytotox inactive, ALOX12 inh 33%, PINK1 modulator 9%, SW480 rereplic 12% and KB-3-1 tox inactive.
`CC1=C(O)C(=O)CO1` gave ALOX12 inh 25µM*.
Screening NC1=NC(=O)/C(=C\c2ccco2)S1 returned MCF10A rereplic 2%, KB-V1 cytotox inactive, ALOX12 inh inconclusive, PINK1 modulator 1%, SW480 rereplic -9% and KB-3-1 tox inactive.
Screening N#Cc1c(-c2ccc(Cl)cc2)cc(-c2cccs2)nc1SCC(=O)O returned MCF10A rereplic 23µM*, KB-V1 cytotox inactive, ALOX12 inh inconclusive, PINK1 modulator 0%, SW480 rereplic 5% and KB-3-1 tox inactive.
For CCOC(=O)c1c(CSc2ccc(C)cc2)oc2ccc(O)cc12 the results were MCF10A rereplic inconclusive, KB-V1 cytotox inactive, ALOX12 inh inconclusive, PINK1 modulator -1%, SW480 rereplic 11% and KB-3-1 tox inactive.
Screening COc1ccc(S(=O)(=O)Nc2ccccc2OC)cc1NC(=O)Cc1cccs1 returned MCF10A rereplic -3%, KB-V1 cytotox inactive, ALOX12 inh -4%, PINK1 modulator 1%, SW480 rereplic -2% and KB-3-1 tox inactive.
Screening CCOc1ccc(C(C(=O)NC2CCCC2)N(Cc2ccccc2)C(=O)c2nsc(Cl)c2Cl)cc1 (centres undefined) returned MCF10A rereplic 13%, KB-V1 cytotox inconclusive, ALOX12 inh -11%, PINK1 modulator 0%, SW480 rereplic inconclusive and KB-3-1 tox 21µM*.
Screening O=C(CN1CCN(S(=O)(=O)N2CCCCC2)CC1)Nc1ccc(Cl)c(Cl)c1 returned MCF10A rereplic inconclusive, KB-V1 cytotox 13µM*, ALOX12 inh -8%, PINK1 modulator 1%, SW480 rereplic -6% and KB-3-1 tox inconclusive.
CC(C)N(C(=O)CC(C#N)(CC(=O)N(C(C)C)C(C)C)c1nc2ccccc2s1)C(C)C was read as ALOX12 inh -3%.
O=C(Nc1nc(-c2ccccc2)c(-c2ccccc2)s1)c1ccc(S(=O)(=O)N2CCCC2)cc1 was read as MCF10A rereplic 7%, KB-V1 cytotox 4.1µM*, ALOX12 inh 17%, PINK1 modulator 4%, SW480 rereplic -3% and KB-3-1 tox inconclusive.
`Nc1c(C(=O)OCC2CCCO2)c2nc3ccccc3nc2n1-c1ccc2c(c1)OCCO2` (centres undefined) gave MCF10A rereplic inconclusive, KB-V1 cytotox inactive, ALOX12 inh 273%, PINK1 modulator 1%, SW480 rereplic 2% and KB-3-1 tox inactive.
Screening O=C(NCC(=O)N1CCN(c2ccccn2)CC1)c1cc2ccccc2[nH]1 returned ALOX12 inh -24%.
`O/N=C/c1ccc(Cl)c(Cl)c1` gave ALOX12 inh -10%.
CN(C)c1ccc(C=Cc2nccc3ccccc23)cc1 was read as KB-V1 cytotox inactive, ALOX12 inh inconclusive, PINK1 modulator inconclusive and KB-3-1 tox 9.2µM*.
For N#CCCn1cc(C=C(C#N)C#N)c(-c2ccc(Cl)cc2)n1 the results were MCF10A rereplic 3.7µM*, KB-V1 cytotox inactive, ALOX12 inh -22%, PINK1 modulator -1%, SW480 rereplic inconclusive and KB-3-1 tox inactive.
Screening O=C(NC1CCCCC1)C(c1ccc(C(F)(F)F)cc1)n1c(=O)c(-c2ccco2)nc2ccccc21 (centres undefined) returned KB-V1 cytotox inactive, ALOX12 inh inconclusive and KB-3-1 tox inactive.
For Cn1c(=O)[nH]c(=O)c2c1nc(SCC(N)=O)n2Cc1ccccc1Cl the results were ALOX12 inh -52%.
For Cn1c(-c2cccc(OCc3ccccc3)c2)nc2c1c(=O)[nH]c(=O)n2Cc1ccccc1 the results were MCF10A rereplic inconclusive, KB-V1 cytotox inconclusive, ALOX12 inh 33%, PINK1 modulator 9%, SW480 rereplic 0% and KB-3-1 tox 15µM*.
Screening COC(=O)CC1(C(=O)OC)Oc2ccc(Br)cc2C(=O)N1c1cc(Cl)c(Cl)cc1Cl (centres undefined) returned MCF10A rereplic -8%, KB-V1 cytotox 10µM*, ALOX12 inh 10%, PINK1 modulator 4%, SW480 rereplic inconclusive and KB-3-1 tox inconclusive.
CCOC(=O)c1ccc(NC(=S)Nc2cccc(C)n2)cc1 was read as MCF10A rereplic inconclusive, KB-V1 cytotox inactive, ALOX12 inh inconclusive, PINK1 modulator 2%, SW480 rereplic 4% and KB-3-1 tox inactive.
`Cc1ccc2[nH]c3c(c2c1)CCCC3NC(=O)CCl` (centres undefined) gave MCF10A rereplic 21µM*, KB-V1 cytotox inconclusive, PINK1 modulator -1%, SW480 rereplic 8.2µM* and KB-3-1 tox inactive.
`COc1ccc(OC)c(C2=Nn3c(nnc3-c3cc(OC)c(OC)c(OC)c3)SC2)c1` gave MCF10A rereplic -1%, KB-V1 cytotox 1.3µM*, ALOX12 inh -21%, PINK1 modulator 0%[38.3 µM], SW480 rereplic 23% and KB-3-1 tox inactive.
For CCc1ccc(NC(=O)C(CC)Sc2nc3cc4c(cc3c(=O)n2Cc2ccco2)OCO4)cc1 (centres undefined) the results were MCF10A rereplic 18µM*, KB-V1 cytotox inconclusive, ALOX12 inh 0%, PINK1 modulator -1%, SW480 rereplic inconclusive and KB-3-1 tox inconclusive.
COc1ccc(C)cc1-n1c(SCC(=O)Nc2ccc3c(c2)OCO3)nc2ccccc2c1=O was read as ALOX12 inh 0%.
For CCn1ncc(CN2C[C@@H](CO)[C@H](NC(=O)c3ccccc3)C2)c1C the results were ALOX12 inh 35%.
`O=C(O)CCSc1nc2ccccc2n1-c1ccccc1` gave MCF10A rereplic -1%, KB-V1 cytotox inactive, ALOX12 inh -1%, PINK1 modulator 3%, SW480 rereplic -9% and KB-3-1 tox inactive.
Screening O=C(Nc1cccc2ccccc12)c1cc(F)c(F)cc1Cl returned ALOX12 inh -3%.
COc1ccc(CNCCC(c2ccc(OC(C)C)cc2)c2ccccc2OC)cc1 (centres undefined) was read as MCF10A rereplic inconclusive, KB-V1 cytotox 21µM*, ALOX12 inh inconclusive, PINK1 modulator -1%, SW480 rereplic inconclusive and KB-3-1 tox inconclusive.

Compound activity from PubChem.
